# D1 potentiator = Potentiators of Human D1 Dopamine Receptor: qHTS. HEK293 TREx D1 cells, calcium flux, dopamine EC20 potentiation. potentiation, % at 10 µM. 360,000 compounds, 0.036% hits. AID 504651, 2011; in the data active = potentiation above about 30%; also: 0% is about no effect
# Target sequence (P21728 whole entry, looked up): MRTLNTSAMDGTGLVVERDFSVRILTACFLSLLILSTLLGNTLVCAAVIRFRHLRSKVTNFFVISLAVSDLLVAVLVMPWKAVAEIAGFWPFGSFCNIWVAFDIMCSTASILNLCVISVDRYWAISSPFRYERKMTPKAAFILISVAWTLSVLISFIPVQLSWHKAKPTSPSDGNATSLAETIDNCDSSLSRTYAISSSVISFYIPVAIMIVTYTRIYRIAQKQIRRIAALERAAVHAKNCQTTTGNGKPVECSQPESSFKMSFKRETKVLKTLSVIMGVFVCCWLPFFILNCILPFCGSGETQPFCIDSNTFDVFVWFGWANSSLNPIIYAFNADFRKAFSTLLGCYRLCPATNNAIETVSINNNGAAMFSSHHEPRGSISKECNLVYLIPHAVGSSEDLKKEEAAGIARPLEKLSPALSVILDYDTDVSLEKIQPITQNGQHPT
# TRHR ag = qHTS for Small Molecule Agonists and Allosteric Enhancers of Human TRH Receptor: Primary Screen for Agonists | Thyrotropin-releasing hormone receptor (Homo sapiens), P34981 | TRHR cells, calcium flux fluo-8, FDSS agonist mode | activation, % at 2 µM | 360,000 compounds, 0.18% hits; also: 0% is about no effect
#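 TRHR-expressing cells loaded with fluo-8 calcium dye; 23 nL library compound pin-transferred, kinetic FDSS fluorescence (Ex 480/Em 530) recorded about 180 s for agonist-induced calcium release, before a 10 nM TRH EC20 addition for potentiator mode.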
# TRHR PAM = qHTS for Small Molecule Agonists and Allosteric Enhancers of Human TRH Receptor: Primary Screen for Enhancers; Thyrotropin-releasing hormone receptor (Homo sapiens), P34981; TRHR cells, fluo-8 calcium fluorescence, EC20 TRH enhancement; enhancement, % at 2 µM; 360,000 compounds, 0.66% hits; AID 493056, 2011; in the data active = enhancement above about 30%; also: 0% is about no effect
#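 TRHR-expressing cells loaded with fluo-8 calcium dye were read kinetically (ex 480/em 530) during compound addition, then stimulated with an EC20 of TRH (10 nM final). Enhancement of the Gq-mediated intracellular calcium response was scored.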
# D1 agonist = Allosteric Agonists of the Human D1 Dopamine Receptor: qHTS. D(1A) dopamine receptor (Homo sapiens), P21728. HEK293 T-REx D1 cells, calcium flux, agonist mode. activation, % at 2 µM. 360,000 compounds, 1% hits. AID 504660, 2011; also: 0% is about no effect
#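 Tetracycline-induced HEK293 TREx D1 cells, force-coupled to calcium signalling, were dye-loaded with a no-wash calcium kit. Compound was pin-added after a 10 s baseline. Fluorescence was read kinetically at 1 cycle/s for 180 s, with calcium rises flagged as agonism.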
# D1 antagonist = Antagonist of Human D 1 Dopamine Receptor: qHTS; HEK293 TREx D1 cells, calcium flux, dopamine EC80; stronger effect = lower value; 360,000 compounds, 3.2% hits; D(1A) dopamine receptor (Homo sapiens), P21728; activity change, negative = inhibition, % at 10 µM; in the data active = activity change below about -30%; also: % is scaled to controls: 0 for no effect and ±100 for the full control effect
#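 Cells carrying a force-coupled, tetracycline-inducible human D1 receptor report calcium flux. Each well gets a 10 s baseline, compound with 180 s monitoring, then an EC80 dopamine stimulus with a second 180 s kinetic read.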
# Active calls of the source: *; . = not tested or not shown. A selection: hits, their analogues and other compounds. The true share with any hit is near 4.7%. Rule as the data show it, unless noted: active = activation above about 30%; inactive = the rest.
SMILES,D1 potentiator,TRHR ag,TRHR PAM,D1 agonist,D1 antagonist
Cc1cccc(C)c1NC(=O)NCCCN1CCN(c2ccccc2)CC1,-12,0,8,1,-36*
CCN(c1ccccc1)S(=O)(=O)c1ccc2c(c1)CC(C)N2C(=O)C1CC1 (stereo not given),-3,0,0,17,-32*
O=S(=O)(NCCCN1CCN(c2ccccc2F)CC1)c1cccc2cccnc12,-10,-2,11,3,-73*
COc1ccc(NC(=O)COC(=O)Cc2ccc(-c3ccccc3)cc2)c(OC)c1,1,-1,-4,2,5
O=C(Nc1ccccc1Cl)C1CCN(c2nc3ccccc3nc2C(F)(F)F)CC1,-1,0,-5,1,0
Cc1nn(C(=O)c2ccccc2)c(C)c1S(=O)(=O)N1CCOCC1,-1,0,-1,-2,-10
Cc1ccc(OCCNC(=O)c2cccc(S(=O)(=O)N3CCN(C)CC3)c2)cc1,-6,0,-6,0,22
O=C(CCC(=O)N1CCSc2ccccc21)Nc1cccc(F)c1,-2,1,-3,4,-31*
CCOC(=O)c1ccc(NC(=O)Nc2ccon2)cc1,-2,0,-1,9,-11
Cc1cc(C)c(OCCN(C)C)c(Cl)c1,0,0,-4,0,-38*
Cc1cccc2cc(C#N)c(SCC(=O)Nc3ccccc3N3CCOCC3)nc12,0,1,7,5,1
CN(C)C(=S)NCc1ccccc1,5,0,38*,1,-18
O=C(O)Cc1ccc(NC(=O)Nc2cccc(Cl)c2)cc1,-5,0,-5,0,-51*
COc1ccccc1C(=O)Nc1cccc(C(=O)OCc2cc(=O)n3nc(C)sc3n2)c1,1,0,2,-1,-2
COC(=O)c1c(N)nc(C)n1-c1ccc(OC)cc1,41*,0,0,4,-14
CC(C)CCNC(=O)CN1C(=O)CSc2ccc(S(=O)(=O)N3CCCCC3)cc21,-1,-1,-3,-2,-4
COc1ccc(/C=N/NC(=O)c2ccc3c(c2)NC(=O)C(C)(C)O3)cc1OC,-6,0,-3,0,-20
COc1ccc2oc(=O)c(C(=O)NCc3ccc(C)cc3)cc2c1,-7,0,-1,4,-37*
COC(=O)c1c(SC)nc2ccccc2c1OCc1cccc(C)c1,6,1,3,10,1
CN1CCN(c2ncnc3c2cnn3-c2ccc(Cl)cc2)CC1,-8,1,-7,15,-54*
CCOc1cc(C(=O)OCC(=O)c2cc(C)n(CC3CCCO3)c2C)ccc1OCC(=O)N1CCOCC1 (stereo not given),-1,2,38*,5,3
O=C(NNC(=S)Nc1ccccc1)c1cccnc1,3,0,41*,7,0
COc1ccc(-c2nc3sc(CCNC(=O)c4ccco4)c(C)n3n2)cc1,2,0,13,-3,.
CCOc1ccc(-c2c(C)nn3c(C)c(C(=O)NCc4cccc(OC)c4)cnc23)cc1OCC,-9,-1,-1,9,-29
CN1CCN(S(=O)(=O)c2ccc(NC(=O)c3csc4ccccc34)cc2)CC1,-12,1,-6,3,-45*
CC1CN(C(=O)CCC(=O)NCc2ccc(Cl)cc2)c2ccccc2O1 (stereo not given),-19,-1,1,5,-83*
COc1ccccc1NS(=O)(=O)c1cc([N+](=O)[O-])ccc1N/N=C/c1sc(N2CCOCC2)nc1-c1ccccc1,0,9,2,33*,-9
Cc1ccc(-c2n[nH]c(=S)c3ccccc23)cc1,-6,-1,-8,3,-35*
Cn1nnnc1NCc1cccc(Cl)c1,-4,0,2,0,4
